Measurements reported in PMC7862700, “An all-to-all approach to the identification of sequence-specific readers for epigenetic DNA modifications on cytosine”.

Legend:
Experiment in all cases: DAPPL (digital affinity profiling via proximity ligation, sequencing); 10 mM Tris-HCl pH 7.5, 50 mM NaCl, 1 mM DTT, 4% glycerol, room temperature, 30 min; GST-TFs on glutathione beads, 16-mer random dsDNA library, 0.1% formaldehyde crosslink after washing; high values mean tight binding
Settings in all cases: protein: recombinant; tags: N-terminal GST; dsDNA, one strand shown
FLI1 = biological target: T1, FLI1 (Homo sapiens, UniProt Q01543 1-452)
T1 sequence: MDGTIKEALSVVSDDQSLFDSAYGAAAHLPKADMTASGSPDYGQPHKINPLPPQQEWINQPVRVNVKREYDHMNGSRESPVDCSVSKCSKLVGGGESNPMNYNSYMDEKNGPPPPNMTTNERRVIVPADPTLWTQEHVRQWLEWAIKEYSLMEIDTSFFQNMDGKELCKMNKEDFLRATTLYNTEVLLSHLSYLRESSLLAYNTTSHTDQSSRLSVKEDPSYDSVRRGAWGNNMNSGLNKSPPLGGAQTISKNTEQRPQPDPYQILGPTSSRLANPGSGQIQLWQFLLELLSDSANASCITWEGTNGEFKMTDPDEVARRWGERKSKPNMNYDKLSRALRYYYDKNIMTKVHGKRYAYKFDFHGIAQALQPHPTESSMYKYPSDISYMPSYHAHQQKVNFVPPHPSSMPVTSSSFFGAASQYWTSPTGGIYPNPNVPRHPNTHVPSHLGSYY
In short: (§1)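 Binding signal is defined as a hexamer's read frequency for one factor over its frequency for the tag-only sample. To obtain reads, GST-fused human transcription factors were expressed in yeast, captured on glutathione beads, barcoded with DNA and pooled with that sample. Pools met 200 nmole of a 16-mer random double-stranded DNA library in Tris/NaCl/DTT/glycerol buffer for 30 min at room temperature before washing, 0.1% formaldehyde crosslinking, proximity ligation (BsaI/T4 ligase, 1 h, 37 °C), PCR and Illumina NextSeq500 sequencing.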

GABPA = biological target: T2, GABPA (Homo sapiens, UniProt Q06546 1-454)
T2 sequence: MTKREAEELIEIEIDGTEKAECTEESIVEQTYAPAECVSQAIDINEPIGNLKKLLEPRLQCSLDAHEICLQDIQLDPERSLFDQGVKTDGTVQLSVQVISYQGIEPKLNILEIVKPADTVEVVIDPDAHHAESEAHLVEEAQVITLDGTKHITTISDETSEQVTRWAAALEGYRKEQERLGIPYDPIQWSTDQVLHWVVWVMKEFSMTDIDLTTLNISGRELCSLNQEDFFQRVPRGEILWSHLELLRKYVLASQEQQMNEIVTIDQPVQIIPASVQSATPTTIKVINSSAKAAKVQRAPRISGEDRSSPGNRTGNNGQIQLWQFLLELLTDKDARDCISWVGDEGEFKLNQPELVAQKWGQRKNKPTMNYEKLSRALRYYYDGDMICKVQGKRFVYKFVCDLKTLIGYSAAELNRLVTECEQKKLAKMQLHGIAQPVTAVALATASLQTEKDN
In short: as §1

ERG = biological target: T3, ERG (Homo sapiens, UniProt P11308 1-479)
T3 sequence: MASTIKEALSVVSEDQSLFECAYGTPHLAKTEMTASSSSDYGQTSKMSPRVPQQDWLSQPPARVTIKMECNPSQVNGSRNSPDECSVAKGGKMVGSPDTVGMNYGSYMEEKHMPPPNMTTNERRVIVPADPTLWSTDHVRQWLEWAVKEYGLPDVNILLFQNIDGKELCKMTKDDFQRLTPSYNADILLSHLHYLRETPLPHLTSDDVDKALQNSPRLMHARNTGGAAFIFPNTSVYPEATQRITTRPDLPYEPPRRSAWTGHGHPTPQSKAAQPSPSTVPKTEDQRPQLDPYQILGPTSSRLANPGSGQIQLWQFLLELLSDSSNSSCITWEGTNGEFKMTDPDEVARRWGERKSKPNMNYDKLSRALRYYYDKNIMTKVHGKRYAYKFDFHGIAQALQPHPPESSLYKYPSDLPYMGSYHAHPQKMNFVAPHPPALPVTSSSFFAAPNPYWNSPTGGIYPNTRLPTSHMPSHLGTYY
In short: as §1

ELF1 = ELF1 (Homo sapiens, UniProt P32519 1-619)
In short: as §1

EHF = biological target: T4, EHF (Homo sapiens, UniProt Q9NZC4 1-300)
T4 sequence: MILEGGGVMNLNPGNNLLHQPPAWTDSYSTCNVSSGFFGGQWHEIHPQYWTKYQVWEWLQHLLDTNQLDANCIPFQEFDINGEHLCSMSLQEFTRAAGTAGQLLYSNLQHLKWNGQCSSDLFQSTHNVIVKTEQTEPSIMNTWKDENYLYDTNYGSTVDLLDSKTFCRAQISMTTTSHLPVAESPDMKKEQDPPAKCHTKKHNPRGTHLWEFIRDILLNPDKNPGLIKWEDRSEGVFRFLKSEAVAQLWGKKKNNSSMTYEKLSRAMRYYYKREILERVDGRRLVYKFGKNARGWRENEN
In short: as §1

SPI1 = SPI1 (Homo sapiens, UniProt P17947 1-270)
In short: as §1

SPIB = SPIB (Homo sapiens, UniProt Q01892 1-262)
In short: as §1

ELK3 = biological target: T5, ELK3 (Homo sapiens, UniProt P41970 1-407)
T5 sequence: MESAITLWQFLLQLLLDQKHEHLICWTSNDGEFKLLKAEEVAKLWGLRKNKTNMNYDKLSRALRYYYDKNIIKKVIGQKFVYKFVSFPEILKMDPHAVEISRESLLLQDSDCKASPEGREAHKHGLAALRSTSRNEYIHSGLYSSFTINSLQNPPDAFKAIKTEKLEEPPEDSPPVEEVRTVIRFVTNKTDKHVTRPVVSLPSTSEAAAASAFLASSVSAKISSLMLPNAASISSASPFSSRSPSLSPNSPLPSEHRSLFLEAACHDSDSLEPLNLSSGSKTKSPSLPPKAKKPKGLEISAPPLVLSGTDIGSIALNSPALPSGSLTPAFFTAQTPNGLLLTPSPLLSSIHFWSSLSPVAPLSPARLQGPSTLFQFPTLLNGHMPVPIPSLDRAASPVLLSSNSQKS
In short: as §1

FEV = biological target: T6, FEV (Homo sapiens, UniProt Q99581 1-238)
T6 sequence: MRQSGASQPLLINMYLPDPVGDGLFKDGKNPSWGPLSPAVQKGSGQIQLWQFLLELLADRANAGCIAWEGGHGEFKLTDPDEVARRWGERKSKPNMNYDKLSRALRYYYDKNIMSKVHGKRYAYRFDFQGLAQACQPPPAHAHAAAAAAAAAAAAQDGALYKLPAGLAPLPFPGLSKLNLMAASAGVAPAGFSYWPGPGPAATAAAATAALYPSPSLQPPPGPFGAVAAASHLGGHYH
In short: as §1

ETV5 = ETV5 (Homo sapiens, UniProt P41161 1-510)
In short: as §1

SPIC = biological target: T7, SPIC (Homo sapiens, UniProt Q8N5J4 1-248)
T7 sequence: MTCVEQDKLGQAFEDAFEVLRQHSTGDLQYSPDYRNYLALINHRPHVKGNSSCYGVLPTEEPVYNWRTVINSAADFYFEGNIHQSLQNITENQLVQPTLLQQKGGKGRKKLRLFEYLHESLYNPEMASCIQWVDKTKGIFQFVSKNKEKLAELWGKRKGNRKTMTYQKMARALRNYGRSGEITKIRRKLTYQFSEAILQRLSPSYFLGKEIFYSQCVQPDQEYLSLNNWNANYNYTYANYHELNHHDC
In short: as §1

ELF4 = ELF4 (Homo sapiens, UniProt Q99607 1-663)
In short: as §1

ETV1 = ETV1 (Homo sapiens, UniProt P50549 1-477)
In short: as §1

ERF = biological target: T8, ERF (Homo sapiens, UniProt P50548 1-548)
T8 sequence: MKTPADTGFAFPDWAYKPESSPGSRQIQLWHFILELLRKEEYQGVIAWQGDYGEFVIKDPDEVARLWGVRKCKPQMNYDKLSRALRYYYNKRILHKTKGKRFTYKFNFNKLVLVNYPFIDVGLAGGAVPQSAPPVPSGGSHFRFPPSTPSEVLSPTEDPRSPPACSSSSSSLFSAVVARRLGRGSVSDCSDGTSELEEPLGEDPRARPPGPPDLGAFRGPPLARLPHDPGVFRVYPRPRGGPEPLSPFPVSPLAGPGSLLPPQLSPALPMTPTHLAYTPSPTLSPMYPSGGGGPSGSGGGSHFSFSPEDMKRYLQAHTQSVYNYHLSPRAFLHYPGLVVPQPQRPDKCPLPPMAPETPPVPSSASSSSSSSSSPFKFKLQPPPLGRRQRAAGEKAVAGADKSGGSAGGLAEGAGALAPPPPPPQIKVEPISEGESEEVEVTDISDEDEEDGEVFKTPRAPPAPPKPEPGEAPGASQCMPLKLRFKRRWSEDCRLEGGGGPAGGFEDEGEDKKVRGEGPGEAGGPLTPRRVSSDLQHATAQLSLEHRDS
In short: as §1

ETS2 = biological target: T9, ETS2 (Homo sapiens, UniProt P15036 1-469)
T9 sequence: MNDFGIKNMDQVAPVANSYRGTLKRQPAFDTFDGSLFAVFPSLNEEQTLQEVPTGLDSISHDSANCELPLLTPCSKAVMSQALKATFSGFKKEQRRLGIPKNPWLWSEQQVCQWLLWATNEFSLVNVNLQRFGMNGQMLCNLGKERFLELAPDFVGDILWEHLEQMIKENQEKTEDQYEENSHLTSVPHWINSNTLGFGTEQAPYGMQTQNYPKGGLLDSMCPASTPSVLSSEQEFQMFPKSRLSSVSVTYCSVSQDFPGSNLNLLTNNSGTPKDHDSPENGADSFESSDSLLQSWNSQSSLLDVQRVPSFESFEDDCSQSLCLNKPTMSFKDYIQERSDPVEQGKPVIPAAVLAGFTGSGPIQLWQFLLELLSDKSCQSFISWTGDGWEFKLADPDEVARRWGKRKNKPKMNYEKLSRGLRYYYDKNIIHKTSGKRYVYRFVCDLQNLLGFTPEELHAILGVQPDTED
In short: as §1

SPDEF = biological target: T10, SPDEF (Homo sapiens, UniProt O95238 1-335)
T10 sequence: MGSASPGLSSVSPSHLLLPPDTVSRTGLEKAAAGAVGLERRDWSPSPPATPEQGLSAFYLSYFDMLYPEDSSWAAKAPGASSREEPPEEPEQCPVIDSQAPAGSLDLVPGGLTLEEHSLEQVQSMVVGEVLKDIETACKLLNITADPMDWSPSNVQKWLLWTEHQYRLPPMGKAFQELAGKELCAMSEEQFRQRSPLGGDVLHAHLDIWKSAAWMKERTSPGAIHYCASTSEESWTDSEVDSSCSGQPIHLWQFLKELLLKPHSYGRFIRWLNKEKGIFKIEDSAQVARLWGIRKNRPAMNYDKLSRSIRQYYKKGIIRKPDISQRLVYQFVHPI
In short: as §1

ETV3 = biological target: T11, ETV3 (Homo sapiens, UniProt P41162-2 1-143)
T11 sequence: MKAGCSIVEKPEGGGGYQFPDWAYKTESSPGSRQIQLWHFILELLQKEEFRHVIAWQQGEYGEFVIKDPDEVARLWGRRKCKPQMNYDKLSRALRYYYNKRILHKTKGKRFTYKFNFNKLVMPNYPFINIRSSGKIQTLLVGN
In short: as §1

ETV6 = ETV6 (Homo sapiens, UniProt P41212 1-452)
In short: as §1

Chain of ETV6 (P41212 whole entry): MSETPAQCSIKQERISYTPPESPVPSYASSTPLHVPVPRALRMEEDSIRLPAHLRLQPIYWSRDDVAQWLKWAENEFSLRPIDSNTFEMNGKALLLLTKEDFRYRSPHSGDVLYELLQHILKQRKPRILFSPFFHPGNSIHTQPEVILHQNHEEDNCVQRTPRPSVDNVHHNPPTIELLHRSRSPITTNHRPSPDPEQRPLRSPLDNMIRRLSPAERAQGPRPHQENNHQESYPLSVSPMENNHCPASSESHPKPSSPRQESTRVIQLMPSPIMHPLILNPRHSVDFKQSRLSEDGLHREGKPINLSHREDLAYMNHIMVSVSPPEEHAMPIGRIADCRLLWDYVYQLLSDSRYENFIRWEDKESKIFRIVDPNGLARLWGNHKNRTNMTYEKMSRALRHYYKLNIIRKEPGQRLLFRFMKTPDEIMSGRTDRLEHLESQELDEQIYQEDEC
Chain of ELF4 (Q99607 whole entry): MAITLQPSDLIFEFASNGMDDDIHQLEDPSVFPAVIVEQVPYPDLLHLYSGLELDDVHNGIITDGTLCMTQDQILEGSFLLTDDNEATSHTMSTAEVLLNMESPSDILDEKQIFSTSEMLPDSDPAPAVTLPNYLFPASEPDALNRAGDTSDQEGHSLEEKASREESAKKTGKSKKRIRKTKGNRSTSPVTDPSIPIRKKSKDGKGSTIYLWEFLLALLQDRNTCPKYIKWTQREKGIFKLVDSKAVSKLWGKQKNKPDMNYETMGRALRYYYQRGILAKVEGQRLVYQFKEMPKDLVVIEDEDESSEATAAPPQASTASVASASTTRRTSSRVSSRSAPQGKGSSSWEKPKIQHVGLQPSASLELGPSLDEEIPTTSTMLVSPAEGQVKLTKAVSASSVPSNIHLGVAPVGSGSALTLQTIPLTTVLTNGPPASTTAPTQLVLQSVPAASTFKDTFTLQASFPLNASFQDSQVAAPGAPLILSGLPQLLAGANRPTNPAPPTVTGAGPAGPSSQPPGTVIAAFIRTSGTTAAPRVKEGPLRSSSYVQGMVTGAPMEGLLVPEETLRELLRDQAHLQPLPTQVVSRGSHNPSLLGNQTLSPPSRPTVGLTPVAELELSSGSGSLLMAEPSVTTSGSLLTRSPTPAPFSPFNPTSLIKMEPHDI
Chain of ETV1 (P50549 whole entry): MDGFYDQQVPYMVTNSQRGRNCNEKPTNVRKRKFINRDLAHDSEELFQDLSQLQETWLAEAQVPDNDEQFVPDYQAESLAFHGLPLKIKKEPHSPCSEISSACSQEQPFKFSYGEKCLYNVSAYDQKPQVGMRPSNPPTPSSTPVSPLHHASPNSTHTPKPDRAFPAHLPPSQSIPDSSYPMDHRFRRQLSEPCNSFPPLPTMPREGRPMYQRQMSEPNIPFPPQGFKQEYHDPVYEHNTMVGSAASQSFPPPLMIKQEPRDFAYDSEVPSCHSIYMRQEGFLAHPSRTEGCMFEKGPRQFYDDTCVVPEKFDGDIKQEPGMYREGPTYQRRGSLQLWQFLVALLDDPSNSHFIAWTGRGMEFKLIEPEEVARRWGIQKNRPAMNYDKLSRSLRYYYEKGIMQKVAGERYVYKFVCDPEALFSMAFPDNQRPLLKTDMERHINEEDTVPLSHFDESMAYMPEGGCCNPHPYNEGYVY
Chain of SPIB (Q01892 whole entry): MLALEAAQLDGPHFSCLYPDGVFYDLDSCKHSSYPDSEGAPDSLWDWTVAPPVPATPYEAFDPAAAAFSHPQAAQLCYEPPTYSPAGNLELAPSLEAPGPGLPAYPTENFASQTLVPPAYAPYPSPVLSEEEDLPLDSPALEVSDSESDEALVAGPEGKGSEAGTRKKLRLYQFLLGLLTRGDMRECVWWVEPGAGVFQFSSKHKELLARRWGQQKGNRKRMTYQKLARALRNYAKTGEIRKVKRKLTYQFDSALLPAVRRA
Chain of ELF1 (P32519 whole entry): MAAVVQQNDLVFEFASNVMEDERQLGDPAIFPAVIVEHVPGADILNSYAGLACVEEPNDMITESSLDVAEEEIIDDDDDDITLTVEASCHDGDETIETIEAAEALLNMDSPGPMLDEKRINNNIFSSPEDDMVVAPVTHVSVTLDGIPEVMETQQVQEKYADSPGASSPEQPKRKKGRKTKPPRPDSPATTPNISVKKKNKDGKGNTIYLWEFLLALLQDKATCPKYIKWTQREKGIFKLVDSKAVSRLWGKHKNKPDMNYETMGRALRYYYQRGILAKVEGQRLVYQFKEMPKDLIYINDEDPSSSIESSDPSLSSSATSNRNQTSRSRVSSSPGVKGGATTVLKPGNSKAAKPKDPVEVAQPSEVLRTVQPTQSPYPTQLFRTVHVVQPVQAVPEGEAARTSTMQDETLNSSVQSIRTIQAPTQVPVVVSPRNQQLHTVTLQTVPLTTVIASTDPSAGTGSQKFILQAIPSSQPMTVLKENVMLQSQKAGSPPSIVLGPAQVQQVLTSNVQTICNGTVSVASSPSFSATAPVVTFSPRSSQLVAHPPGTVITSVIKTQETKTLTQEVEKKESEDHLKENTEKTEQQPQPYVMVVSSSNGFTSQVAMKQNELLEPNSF
Chain of ETV5 (P41161 whole entry): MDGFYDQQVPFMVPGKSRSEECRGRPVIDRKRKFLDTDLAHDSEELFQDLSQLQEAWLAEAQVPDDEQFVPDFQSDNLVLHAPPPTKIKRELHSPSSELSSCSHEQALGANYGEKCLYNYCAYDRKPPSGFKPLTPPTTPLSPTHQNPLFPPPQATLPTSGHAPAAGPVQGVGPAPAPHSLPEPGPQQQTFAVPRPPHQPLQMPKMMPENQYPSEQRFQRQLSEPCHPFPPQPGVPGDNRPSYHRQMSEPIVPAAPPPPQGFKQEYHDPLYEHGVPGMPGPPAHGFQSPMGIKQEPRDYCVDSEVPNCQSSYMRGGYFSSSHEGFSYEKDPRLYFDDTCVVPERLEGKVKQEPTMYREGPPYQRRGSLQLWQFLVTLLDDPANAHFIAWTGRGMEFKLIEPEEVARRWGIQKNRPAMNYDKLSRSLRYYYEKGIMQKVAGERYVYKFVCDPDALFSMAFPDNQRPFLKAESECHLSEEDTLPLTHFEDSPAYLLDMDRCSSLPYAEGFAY

For CGCTAT, the binding signal (FLI1) was 1.13 fold enrichment (6-mer frequency, TF over GST control), the binding signal (GABPA) was 1.07 fold enrichment (6-mer frequency, TF over GST control) and the binding signal (ERG) was 1.09 fold enrichment (6-mer frequency, TF over GST control). For the same sequence, the binding signal (ELF1) was 1.09 fold enrichment (6-mer frequency, TF over GST control), the binding signal (EHF) was 1.06 fold enrichment (6-mer frequency, TF over GST control) and the binding signal (SPI1) was 1.11 fold enrichment (6-mer frequency, TF over GST control). For the same sequence, the binding signal (SPIB) was 1.12 fold enrichment (6-mer frequency, TF over GST control), the binding signal (ELK3) was 1.13 fold enrichment (6-mer frequency, TF over GST control) and the binding signal (FEV) was 1.04 fold enrichment (6-mer frequency, TF over GST control). The binding signal (ETV5) was 1.1 fold enrichment (6-mer frequency, TF over GST control), the binding signal (SPIC) was 1.01 fold enrichment (6-mer frequency, TF over GST control) and the binding signal (ELF4) was 1.15 fold enrichment (6-mer frequency, TF over GST control). For the same sequence, the binding signal (ETV1) was 1.09 fold enrichment (6-mer frequency, TF over GST control), the binding signal (ERF) was 1.16 fold enrichment (6-mer frequency, TF over GST control) and the binding signal (ETS2) was 1.03 fold enrichment (6-mer frequency, TF over GST control). The binding signal (SPDEF) was 1.1 fold enrichment (6-mer frequency, TF over GST control), the binding signal (ETV3) was 1.14 fold enrichment (6-mer frequency, TF over GST control) and the binding signal (ETV6) was 1.09 fold enrichment (6-mer frequency, TF over GST control).
